# Hits are enriched below; roughly 3.1% of the tested compounds scored in any of these assays.
# TRPM1 prom inh: reduces MITF-dependent TRPM1 promoter luciferase signal; AID 488899; inhibition, % at 12.5 µM; hit rate 0.83% among 330,000; SK-MEL-5 TRPM1 promoter luciferase, 24 h;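 active means mean inhibition across replicates of 60% or more, whatever share of single replicates reaches that level; inconclusive means some that reach 60%, reason not given; inactive means mean inhibition across replicates below 60%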
# ABHD5 PLIN5 PPI: ABHD5-PLIN5 protein interaction inhibition; AID 602281; Q00G26+Q8WTS1; inhibition, % at 4 µM; hit rate 0.78% among 360,000; Split G. princeps luciferase complementation, luminescence, 4 h;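 active means inhibition above the mean inhibition across every tested compound plus 3 SD, cut at about 22% in these data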
# CF NFkB block: cystic fibrosis NF-kB activation inhibition; KKLEB NF-kB-GFP reporter, PAF-induced, GFP fluorescence overnight; inhibition, % at 5 µM; hit rate 0.86% among 360,000; AID 588850;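 active means at least 50% inhibition at 5 µM, scaled per plate between neutral and stimulator controls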;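 further: PAF is a Pseudomonas aeruginosa culture filtrate used as stimulus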
# HIF-2a block: HIF-2a inhibition; 786-0 RCC cells HIF-2a reporter, luciferase luminescence, overnight; hit rate 0.72% among 360,000; inhibition, % at 18.8 µM; AID 624352;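 active means inhibition of the luminescence signal of 40% or more relative to plate controls, in a single-dose primary screen at 18.75 µM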
# KKLEB cytotox: counter-screen for CF NF-kB inhibitors: cytotoxicity; activity change (cytotoxicity), % at 5 µM; hit rate 0.36% among 360,000; KKLEB CF airway cells viability, ATPlite luminescence, overnight; hits give low values; cells stimulated with P. aeruginosa culture filtrate;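 active means corrected activity change at or below -50% at 5 µM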
# Peg3 prom inh: inhibitors of Peg3 promoter; inhibition, % at 20 µM; hit rate 1.7% among 360,000; HeLa PEG-Prom luciferase reporter, luminescence, overnight;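 active means inhibition of at least 50% at 20 µM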
# Numbers stand for hits; – = inactive; ? = inconclusive; · = no result given.
SMILES,TRPM1 prom inh,ABHD5 PLIN5 PPI,CF NFkB block,HIF-2a block,KKLEB cytotox,Peg3 prom inh
Cc1cccc2c1cnn2C(=O)CCC(=O)NCc1ccc(F)cc1,–,–,–,–,–,–
O=C(Nc1cccc2ncccc12)c1ccc([N+](=O)[O-])o1,–,–,–,–,–,51.4
CC(=O)NC(Cc1cc(C)ccc1C)C(=O)N1CCN(C(=O)c2ccc([N+](=O)[O-])cc2)CC1 (centres undefined),–,–,–,–,–,–
COc1ccccc1CNn1c(-c2cccc(C)c2)nc2ccccc2c1=O,–,–,–,–,–,–
CCOC(=O)N1CCC(NC(=O)C2CCCN(Cc3nc(-c4cccc(C)c4)oc3C)C2)CC1 (centres undefined),72,–,–,–,–,–
Cc1ccccc1C(=O)Nc1ccnn1C1CCN(C(C)Cc2ccccc2F)CC1 (centres undefined),–,–,–,–,–,–
CCOC(=O)C(=N/O)/C(C)=N/NC(=O)C(=O)Nc1cc(Cl)ccc1Cl,–,–,–,–,–,–
CCn1c(CNC(=O)c2ccco2)nnc1SCC(=O)c1ccc(OC)cc1,–,–,–,–,–,–
CCc1ccc(CNC(=O)C2CCCN(c3nnc(C)c4c(C)n(-c5ccccc5)nc34)C2)cc1 (centres undefined),66.3,–,–,–,–,–
CC1=C(C(=O)N2CCOCC2)CC(CC(=O)NC(c2ccccc2)c2ccccc2)C(=O)N1CCCN1CCCC1=O (centres undefined),·,–,–,–,–,–
Cc1cc(C)cc(OCC(=O)OCC(=O)Nc2c(C)n(C)n(-c3ccccc3)c2=O)c1,–,–,–,–,–,–
Cc1ccc2nc(-c3ccc(SCC(=O)Nc4nnc(C)s4)nc3)[nH]c2c1,–,–,–,–,–,99
COc1ccccc1NS(=O)(=O)c1cccc(C(=O)N/N=C/c2ccc3c(c2)OCCO3)c1,–,–,–,–,–,–
Cc1nc(Nc2nc3c(c(=O)[nH]2)CCC3)nc2ccccc12,–,–,65.3,–,–,86.0
O=C(/C(N=Nc1cccc([N+](=O)[O-])c1)=C(/O)c1ccc(Br)cc1)C(F)(F)F,·,–,51.1,–,-57.7,–
Cc1ccc(NC(=O)CN(C)C(=O)c2cn(Cc3ccccc3)nc2-c2cccnc2)cc1,–,–,–,–,–,–
CCOC(=O)CSc1nc2c(c(=O)[nH]1)C(C)(CC)Cc1ccccc1-2 (centres undefined),–,–,–,–,–,–
C[C@@H]1CN([C@@H](C)CO)C(=O)CCCn2nncc2CO[C@H]1CN(C)C(=O)c1ccccc1,·,–,–,–,–,–
O=C(Nc1nncs1)c1ccc2c(c1)OCO2,–,–,–,–,–,–
Cc1cc(N=Cc2c(O)n(-c3ccc4c(c3)OCO4)c(=O)c3ccccc23)ccn1,75.2,–,–,–,–,–
CCCCNC(=O)Cn1c(=O)c2c(ncn2CC)n(Cc2ccccc2)c1=O,–,–,–,–,–,–
O=C1C2C3C=CC(CO)(O3)C2C(=O)N1c1ccccc1-c1ccccc1 (centres undefined),–,45,76,–,–,105
COc1ccc(-c2csc(C(C)(O)c3cccc(F)c3)n2)cc1OC (centres undefined),·,–,–,–,–,–
O=C(CCN1C(=O)c2ccccc2C1=O)c1cnc[nH]1,·,–,–,–,–,–
COc1ccccc1C(=O)NC(=S)NNC(=O)c1sc2ccccc2c1Cl,–,–,–,–,–,–
SMILES,TRPM1 prom inh,ABHD5 PLIN5 PPI,CF NFkB block,HIF-2a block,KKLEB cytotox,Peg3 prom inh
CC(C)=C(NC(=O)c1ccccc1)C(=O)NCCc1nc2ccccc2[nH]1,–,–,–,–,–,–
COc1ccc(-c2oc3ccc(N4CCOCC4)cc3c2C#CCO)cc1,–,–,–,–,–,82.9
Nc1ncnc(Sc2ncccn2)c1[N+](=O)[O-],79,–,55,–,–,101
COc1cc(/C=C/CN2CCC(C(=O)NC(c3ccc(F)cc3)c3ccc4ccccc4n3)CC2)ccc1OC(C)=O (centres undefined),·,–,–,–,–,91
Cc1c(N=Nc2c(-c3ccc([N+](=O)[O-])cc3)[nH]n(C(N)=S)c2=O)cccc1[N+](=O)[O-],62.0,–,–,–,–,–
O=C(COC(=O)c1nc(Cl)c(Cl)c(Cl)c1Cl)c1ccc[nH]1,–,–,–,–,–,51
COc1ccc(Cn2c(C)nc3c(c2=O)c2nc4ccccc4nc2n3Cc2ccco2)cc1,?,33,–,–,–,–
CCOC(=O)C1CCN(S(=O)(=O)c2c(Cl)ccc3nonc23)CC1,93,–,90,92,–,112
O=C(c1cc(-c2ccco2)nn1-c1cccc(Cl)c1)N1CCCCC1,–,48,–,–,–,–
COCCNC(=O)/C(C#N)=C/c1ccc(O)c([N+](=O)[O-])c1,–,–,–,–,–,–
Cc1c(CCC(=O)N[C@@H](C)C(=O)O)c(=O)oc2cc3oc4c(c3cc12)CCCC4,·,–,–,76,–,–
O=C(/C=C/Nc1ccc(Br)cc1F)c1ccccc1,–,–,–,–,-78,–
O=C(/C=C/c1cc[n+](CC(=O)c2ccc3cccc4c3c2CC4)cc1)c1ccc2cccc3c2c1CC3,–,23,–,–,–,–
O=C(OCc1c(F)cccc1Cl)c1cccc(S(=O)(=O)N2CCOCC2)c1,–,–,–,–,–,–
Cc1nc2ccccc2c(=O)n1Cc1ccco1,·,–,–,–,–,–
Cc1ccc2nsnc2c1S(=O)(=O)N(Cc1ccco1)Cc1cc2cccc(C)c2[nH]c1=O,–,–,–,–,–,–
CCCCCC[n+]1ccccc1/C=C/c1ccc(N(C)C)cc1,·,–,–,–,–,–
COc1ccc(-c2nnc3n2N=C(C)CS3)cc1,–,–,–,–,–,–
OCC1OC(n2cnc3c(NCc4ccco4)ncnc32)C(O)C1O (centres undefined),?,–,–,–,–,87.1
N#CC(C#N)=Cc1c(N2CCN(c3ccccc3)CC2)nc2ccccn2c1=O,–,–,–,–,–,–
COc1ccc(NC(=O)CSc2nc3c(sc4ccccc43)c(=O)n2CCCN2CCCC2)cc1,83,–,–,–,–,69
COc1ccc(CNc2nc3c(c(=O)n(Cc4ccc(F)cc4)c(=O)n3C)n2C)cc1,–,–,–,–,–,50.3
O=C(CSc1nnc(-c2ccccn2)n1Cc1ccco1)c1ccc(-c2ccccc2)cc1,–,57,–,–,–,–
CC1(C)Cc2c(sc3nc(SCC(=O)O)nc(N)c23)CO1,–,–,–,–,–,–
Cn1c(NCC(O)c2ccccc2)nc2c1c(=O)n(Cc1ccc(Cl)c(Cl)c1)c(=O)n2C (centres undefined),–,–,–,–,–,53.4

# Screening results (PubChem)
